Only some compounds are listed: those with a hit (about 3.5% of all), similar ones and a draw of the others.
GPR151 ag: human GPR151 activation | Q8TDV0 | PathHunter beta-arrestin GPR151 cells, luminescence | 1% of 650,000 active | activation, % at 11.2 µM | AID 1508602; in the data active means activation above about 4.9%;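 further: 0% = median of compound wells and 100% = cells with positive control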
FBW7 activator: human FBW7 E3 ligase activation, primary screen | AlphaScreen FBW7–phospho-cyclin E peptide binding, activator screen | 0.13% of 650,000 active | Q969H0 | normalized activity (activation), % at 26.1 µM | AID 1259310; in the data active means normalized activity above about 1.9%;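 further: purified mutant Fbw7 with reduced substrate affinity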
TEAD-YAP inh: TEAD-YAP interaction inhibition; HEK-TIYL cells, TEAD-Gal4/YAP UAS-luciferase luminescence; inhibition, % at 9.12 µM; 1.4% of 640,000 active; AID 1259422; in the data active means inhibition above about 32%;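 further: 0% = median of test compound wells and 100% = reference inhibitor wells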
MITF primary: blocks human microphthalmia-associated transcription factor | AlphaScreen MITF homodimerization, bead proximity signal | AID 1259374 | 0.91% of 650,000 active | inhibition, % at 2.6 µM | O75030; in the data active means inhibition above about 50%;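 further: 0% = vehicle wells with protein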
Target sequence (O75030 whole entry, looked up): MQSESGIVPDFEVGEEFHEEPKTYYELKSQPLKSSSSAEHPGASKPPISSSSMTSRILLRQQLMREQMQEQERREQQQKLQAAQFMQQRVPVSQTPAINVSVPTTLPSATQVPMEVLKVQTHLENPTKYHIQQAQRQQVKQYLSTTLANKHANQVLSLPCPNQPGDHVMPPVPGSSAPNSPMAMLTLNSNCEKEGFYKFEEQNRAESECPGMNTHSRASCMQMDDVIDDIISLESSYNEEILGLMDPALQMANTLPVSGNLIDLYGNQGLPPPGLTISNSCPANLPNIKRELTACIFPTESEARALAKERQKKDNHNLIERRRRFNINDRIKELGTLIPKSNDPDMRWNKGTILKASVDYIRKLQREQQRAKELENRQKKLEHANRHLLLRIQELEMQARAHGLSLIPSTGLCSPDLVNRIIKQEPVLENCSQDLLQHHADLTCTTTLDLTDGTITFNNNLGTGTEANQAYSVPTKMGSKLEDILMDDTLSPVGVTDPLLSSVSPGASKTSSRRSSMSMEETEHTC
Active calls of the source: *.

Results for CCOc1cc(C(Nc2cc(C)ccn2)c2ccc3cccnc3c2O)ccc1O (configuration not stated) ?
GPR151 ag: -1; FBW7 activator: -1; TEAD-YAP inh: 2; MITF primary: 69*

What do the screens show for `O=C1CCCN1CCn1cnc2c(NCc3nc4ccccc4[nH]3)nc(Nc3ccncn3)nc21`?
GPR151 ag: 0; FBW7 activator: 0; TEAD-YAP inh: -9; MITF primary: 6

What do the screens show for `Cc1cc(C)n(C(=O)c2c(F)c(F)cc(C)c2Cl)n1`?
GPR151 ag: -1; FBW7 activator: 0; TEAD-YAP inh: -1; MITF primary: 18

Results for Cc1cc(Br)cc(Cl)c1OCCCNCCN(C)C ?
GPR151 ag: 1; FBW7 activator: 1; TEAD-YAP inh: -4; MITF primary: -22

What do the screens show for `COc1ccc(NC(=O)c2cc([N+](=O)[O-])ccc2O)cc1`?
GPR151 ag: -10; FBW7 activator: 1; TEAD-YAP inh: 86*; MITF primary: -7

How did Clc1ccc(-c2nc(-c3ccccn3)no2)c(Cl)c1 do in these assays?
GPR151 ag: -11; FBW7 activator: 0; TEAD-YAP inh: 98*; MITF primary: 8

How did Cc1cc(C)c(C#N)c(SCc2nc3cc([N+](=O)[O-])c([N+](=O)[O-])cc3[nH]2)n1 do in these assays?
GPR151 ag: 0; FBW7 activator: 0; TEAD-YAP inh: 86*; MITF primary: 5

Results for COc1ccc(C(C[N+](=O)[O-])Sc2cccc3cccnc23)cc1 (configuration not stated) ?
GPR151 ag: -1; FBW7 activator: -1; TEAD-YAP inh: 57*; MITF primary: 16

How did COC(=O)C(C)Oc1cc(OC(C)C(=O)OC)c2c3c(c(=O)oc2c1)CCC3 (configuration not stated) do in these assays?
GPR151 ag: 0; FBW7 activator: 1; TEAD-YAP inh: 44*; MITF primary: -12

What do the screens show for `CN1CCN(C(c2ccc(N(C)C)cc2)c2nnnn2C2CCCC2)CC1` (configuration not stated)?
GPR151 ag: -1; FBW7 activator: 0; TEAD-YAP inh: 51*; MITF primary: 5

What do the screens show for `O=C1NC(=O)N(Cc2ccco2)C(=O)/C1=C\c1ccc(-c2ccc([N+](=O)[O-])cc2)o1`?
GPR151 ag: 0; FBW7 activator: 0; TEAD-YAP inh: -6; MITF primary: 75*

Results for CCOC(=O)c1c(NC(=O)C(CC)c2ccccc2)sc(C(N)=O)c1C (configuration not stated) ?
GPR151 ag: 3; FBW7 activator: 0; TEAD-YAP inh: -11; MITF primary: -12

How did Cc1csc2nc(-c3ccc(NS(=O)(=O)N(C)C)cc3)cn12 do in these assays?
GPR151 ag: 0; FBW7 activator: 0; TEAD-YAP inh: 2; MITF primary: 13

Results for Cc1ccc(C(C[N+](=O)[O-])c2c[nH]c3ccccc23)o1 (configuration not stated) ?
GPR151 ag: -1; FBW7 activator: 0; TEAD-YAP inh: 54*; MITF primary: 0

Results for CCC(C)Nc1c(-c2ccc(C)cc2)c(=O)c1=O (configuration not stated) ?
GPR151 ag: -2; FBW7 activator: 0; TEAD-YAP inh: 24; MITF primary: 13

What do the screens show for `c1cnc(Nc2nc(Nc3ccc4c(c3)OCO4)c3ncn(C4CCCCC4)c3n2)cn1`?
GPR151 ag: 0; FBW7 activator: 0; TEAD-YAP inh: -23; MITF primary: 1

How did COc1nc(NCCN(C(C)C)C(C)C)nc(-c2ccccc2)n1 do in these assays?
GPR151 ag: 0; FBW7 activator: 0; TEAD-YAP inh: 4; MITF primary: 6

How did O=C(CSc1nc2c(sc(=S)n2-c2ccccc2)c(=O)n1-c1ccccc1)NC1CCCCC1 do in these assays?
GPR151 ag: 0; FBW7 activator: 0; TEAD-YAP inh: 1; MITF primary: -7

How did O=C(CCC1CCCN(C(=O)CC2CCCCC2)C1)N1CCN(c2ccccn2)CC1 (configuration not stated) do in these assays?
GPR151 ag: 0; FBW7 activator: 0; TEAD-YAP inh: 2; MITF primary: 2

Results for CCOc1cc(/C=C2\SC(=Nc3ccc(C(=O)O)cc3)N(C)C2=O)ccc1O ?
GPR151 ag: 2; FBW7 activator: 0; TEAD-YAP inh: 46*; MITF primary: 3

How did Cc1ccc2c(CSc3n[nH]c(N)n3)cc(=O)oc2c1 do in these assays?
GPR151 ag: -1; FBW7 activator: 0; TEAD-YAP inh: 5; MITF primary: -2

What do the screens show for `Fc1ccc2nc(Nc3nc(-c4ccccn4)cs3)sc2c1`?
GPR151 ag: 2; FBW7 activator: 0; TEAD-YAP inh: 52*; MITF primary: 33

What do the screens show for `O=C(c1cc(-c2ccncc2)nc2ccc(Cl)cc12)N1CCN(c2ccccn2)CC1`?
GPR151 ag: 0; FBW7 activator: 0; TEAD-YAP inh: 40*; MITF primary: -6

How did COc1cccc(C2=NC(C(C)C)NC(c3cc(Br)ccc3O)C2)c1 (configuration not stated) do in these assays?
GPR151 ag: 0; FBW7 activator: 0; TEAD-YAP inh: 35*; MITF primary: -11

How did O=C(CC1(O)C(=O)Nc2ccc(Br)cc21)c1cccc(-n2cccc2)c1 (configuration not stated) do in these assays?
GPR151 ag: 0; FBW7 activator: 0; TEAD-YAP inh: -5; MITF primary: -5

What do the screens show for `OCc1nnc2n1N=C(c1ccc(Cl)cc1)CS2`?
GPR151 ag: -1; FBW7 activator: 0; TEAD-YAP inh: 7; MITF primary: -1

What do the screens show for `CCc1nc2ccc(Br)cc2c(=O)n1CC(=O)OC`?
GPR151 ag: 1; FBW7 activator: 0; TEAD-YAP inh: -4; MITF primary: 11

Results for CC(C)(C)SCCNS(=O)(=O)c1ccc(Br)cc1 ?
GPR151 ag: 0; FBW7 activator: 0; TEAD-YAP inh: -4; MITF primary: 9

Results for Cc1cccc(C(=O)NCc2nnc(SCC(=O)N3N=C(c4cccs4)CC3c3ccc(F)cc3)n2-c2ccc([N+](=O)[O-])cc2)c1 (configuration not stated) ?
GPR151 ag: 1; FBW7 activator: 0; TEAD-YAP inh: 8; MITF primary: -8

What do the screens show for `Cc1ccc(C(=O)Nc2ccc(Sc3ccccc3)cc2)cc1S(=O)(=O)N1CCOCC1`?
GPR151 ag: 0; FBW7 activator: 0; TEAD-YAP inh: 36*; MITF primary: 16

What do the screens show for `Cc1ccccc1C1CC(=O)Nc2ccc3ccccc3c21` (configuration not stated)?
GPR151 ag: -2; FBW7 activator: 0; TEAD-YAP inh: 38*; MITF primary: 1

Results for CCOC(=O)c1c(C)[nH]c(NC(=O)NCc2cccnc2)c1C ?
GPR151 ag: 0; FBW7 activator: 0; TEAD-YAP inh: 5; MITF primary: 12

How did COc1ccc(NC(=O)COc2ccccc2C(C)(C)C)cc1OC do in these assays?
GPR151 ag: 3; FBW7 activator: 0; TEAD-YAP inh: 43*; MITF primary: 7

What do the screens show for `COc1ccc(CCNc2ncnc3ccc(I)cc23)cc1OC`?
GPR151 ag: 4; FBW7 activator: 0; TEAD-YAP inh: 74*; MITF primary: 9

How did O=c1oc2ccc(Cl)cc2c(=O)n1-c1cccc([N+](=O)[O-])c1 do in these assays?
GPR151 ag: -3; FBW7 activator: 0; TEAD-YAP inh: 75*; MITF primary: -1
